Compound activity as filed in PubChem BioAssay.
Glioma ERSR ind: ER stress response induction in glioma; U87-MG GRP78 promoter luciferase reporter, 16 h; Potency, µM, hits mostly activators; 0.02% of 420,000 active; AID 602332; note: series mostly up to about 76 µM; nearly all actives have a fitted effect of over 35% in size
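ERSR induction read as luciferase luminescence (Bright-Glo, 10 min at room temperature) in stably transfected human U87-MG glioma cells exposed to compounds for 16 h, using GRP78 as sensor.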
Sfp PPTase inh: Sfp phosphopantetheinyl transferase inhibition | 3.5% of 310,000 active | Biochemical Sfp PPTase activity, qHTS | Potency, µM, actives largely listed as inhibitors | Q9F4F7;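 note: the enzyme is Sfp with the accession as filed and its product quenches rhodamine fluorescence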
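Fluorescence-quenching assay with 15 nM Sfp, 5 uM rhodamine-CoA and 12.5 uM BHQ-2-labelled ybbR peptide in pH 7.6 Hepes/MgCl2 buffer. Enzyme was pre-incubated with compound for 15 min at room temperature. Rate was taken from the 30-min fluorescence change (525/598 nm).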
VDR inhibitor: inhibitors of human vitamin D receptor | P11473 | VDR-SRC2-3 peptide fluorescence polarization, 2 h | Potency, µM, most hits filed as inhibitors | 0.93% of 400,000 active | AID 504847
Target sequence (P11473 whole entry, looked up): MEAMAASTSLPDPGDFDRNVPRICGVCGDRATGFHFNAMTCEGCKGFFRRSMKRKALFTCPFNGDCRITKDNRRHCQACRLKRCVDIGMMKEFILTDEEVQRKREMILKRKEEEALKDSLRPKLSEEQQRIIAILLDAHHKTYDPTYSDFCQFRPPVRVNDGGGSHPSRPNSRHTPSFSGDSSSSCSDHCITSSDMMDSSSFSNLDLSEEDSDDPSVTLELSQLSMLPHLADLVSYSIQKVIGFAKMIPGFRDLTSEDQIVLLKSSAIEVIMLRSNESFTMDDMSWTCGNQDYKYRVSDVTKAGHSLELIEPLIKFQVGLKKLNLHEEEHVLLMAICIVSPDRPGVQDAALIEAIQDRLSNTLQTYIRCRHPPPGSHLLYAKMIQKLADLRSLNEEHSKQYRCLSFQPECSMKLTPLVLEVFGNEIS
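Fluorescence polarization assay of small-molecule disruption of VDR binding to coregulator peptide SRC2-3. Compounds and controls pin-transferred, then read after 2 h incubation at ambient room temperature.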
ALOX12 inh: ALOX12 (human) lipoxygenase inhibition; purified 12hLO, xylenol orange hydroperoxide absorbance; Potency, µM (highest dose often 108 µM), most hits filed as inhibitors; 1.1% of 580,000 active; AID 1671190
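Hydroperoxide product was detected by ferrous iron/xylenol orange as the 573 to 405 nm absorbance ratio. Arachidonic acid at 40 uM (final) was turned over for 30 min at room temperature by 150 nM human 12hLO, pH 7.0 Hepes buffer, after 15 min compound preincubation.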
G9a inh: inhibitors of human histone lysine methyltransferase G9a; Q96KQ7; G9a H3K9 monomethylation, AlphaScreen, 2 h; Potency, µM (titrated, usually from 102 µM), actives largely listed as inhibitors; 8.8% of 350,000 active; AID 504332; note: nearly all actives have a fitted effect of over 75% in size
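Signal arises when biotinylated H3K9 peptide, once monomethylated, bridges streptavidin donor and antibody-captured acceptor beads. Enzyme at 20 nM was preincubated 15 min with test compounds; peptide 500 nM and SAM 20 uM then reacted for 2 h.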
Large screens that a line does not name were inactive. This excerpt belongs to a sample that is enriched for hits. Calls come from the whole dose curve; as a rule, active = well fitted curve in the direction sought with a large enough effect; inconclusive = small, poorly fitted or top-dose-only effect, or another doubt; inactive = no such curve, though single readings can be large; an effect the other way counts as inactive or inconclusive.

CC1CCN(C(=S)c2ccccc2O)CC1	Sfp PPTase inh 28.2µM, VDR inhibitor inconclusive, ALOX12 inh inconclusive, G9a inh inconclusive
CCOC(=O)Cc1c(C)nc2c(C#N)c[nH]n2c1=O	G9a inh 79µM
N#Cc1ccc(NC(=O)CNc2cc(S(=O)(=O)N3CCOCC3)ccc2NCC2CCCO2)cc1 (stereo unspecified)	G9a inh 40µM
CCCS(=O)(=O)N1CCN(Cc2ccccc2C(F)(F)F)CC1	Sfp PPTase inh 50µM, ALOX12 inh inconclusive, G9a inh 10µM
O=C(NC1CCCCC1)C(c1ccncc1)n1c(=O)c(-c2ccccc2)nc2ccccc21 (stereo unspecified)	none (no result: Glioma ERSR ind, Sfp PPTase inh, VDR inhibitor, G9a inh)
O=C(NCc1cccs1)c1ccc2c(c1)sc1nc(-c3ccc(F)cc3)cn12	G9a inh 10µM (no result: Sfp PPTase inh)
Cc1cc(O)c(C(C[N+](=O)[O-])c2ccc(Cl)cc2Cl)c(=O)o1 (stereo unspecified)	Sfp PPTase inh inconclusive, G9a inh 4.5µM (no result: ALOX12 inh)
COc1ccc2c(c1)CC/C(=C/c1ccco1)C2=O	ALOX12 inh inconclusive, G9a inh inconclusive
Cc1ccc2c(c1)c1c(n2CC(O)Cn2c(C)nc3ccccc32)/C(=N\O)CCC1 (stereo unspecified)	G9a inh 18µM (no result: ALOX12 inh)
Cc1nn(-c2ccccc2)c2c1C(c1cccnc1)N1C=C(S(=O)(=O)N3CCCCC3)C=CC1=N2 (stereo unspecified)	ALOX12 inh inconclusive, G9a inh 79µM
Cc1nnc(NC(=O)CSc2nc3c(c(=O)n2C)SC(C)C3)s1 (stereo unspecified)	ALOX12 inh inconclusive, G9a inh inconclusive
COc1ccc(NS(=O)(=O)c2ccc(N3CCOCC3)c(NC(=O)c3ccc(F)cc3)c2)cc1	none
COc1ccc(OCCSc2nnc(CC(=O)Nc3cccc(Cl)c3Cl)n2C)cc1	ALOX12 inh inconclusive, G9a inh 3.2µM
CCC(C)Oc1ccccc1C1CC(=O)NC2=C1C(=O)CC(C)(C)C2 (stereo unspecified)	none (no result: Glioma ERSR ind, Sfp PPTase inh, VDR inhibitor, G9a inh)
O=C1CSC(=S)N1N=Cc1cccc(OCc2ccccc2)c1	none (no result: Sfp PPTase inh, VDR inhibitor, G9a inh)
Nc1cc(C(=O)O)c(N)c2c1C(=O)c1ccccc1C2=O	Sfp PPTase inh inconclusive, VDR inhibitor 8.9µM, G9a inh inconclusive (no result: ALOX12 inh)
Cc1sc(NC(=S)NC(=O)CCc2ccccc2)c(C(N)=O)c1C	G9a inh inconclusive
CCOC(=O)C1(C)NC(c2ccc(N(C)C)cc2)C2C(=O)N(c3ccc(OC)cc3)C(=O)C21 (stereo unspecified)	none
CC(=O)N1Cc2ccccc2CC2(CCCN(CC3CCNC3)C2)C1 (stereo unspecified)	ALOX12 inh 8.91µM (no result: Glioma ERSR ind, Sfp PPTase inh, VDR inhibitor, G9a inh)
COc1cccc(-c2nnnn2[C@H]2CO[C@H]3[C@@H]2OC[C@@H]3NS(=O)(=O)c2ccccc2C#N)c1	none (no result: Glioma ERSR ind, Sfp PPTase inh, VDR inhibitor, G9a inh)
CC(=O)c1ccc(NC(=O)CC2Nc3cccc4cccc(c34)NC2=O)cc1 (stereo unspecified)	Sfp PPTase inh 50.1µM, ALOX12 inh inconclusive, G9a inh inconclusive
CC1(C)CC(Nc2ccc(Nc3ccccc3)cc2)CC(C)(C)N1	Sfp PPTase inh 20µM, VDR inhibitor inconclusive, ALOX12 inh inconclusive, G9a inh inconclusive
CNC(=O)/C(C#N)=C\c1ccc(CNS(=O)(=O)c2ccccc2)o1	none
COCCn1nnnc1C(c1ccccc1OC)N1CCN(C(=O)c2ccco2)CC1 (stereo unspecified)	ALOX12 inh inconclusive, G9a inh 50µM
CC(Sc1nc2cc(S(=O)(=O)N3CCCCC3)ccc2o1)C(=O)Nc1ccc(F)cc1Cl (stereo unspecified)	none (no result: Glioma ERSR ind, Sfp PPTase inh, VDR inhibitor, G9a inh)
O=C(NNC(=O)c1ccccc1[N+](=O)[O-])c1ccccc1[N+](=O)[O-]	G9a inh 10µM
Cc1ccsc1C(=O)Nc1ccc(-c2nnc3n2CCCC3)cc1	none (no result: Glioma ERSR ind, Sfp PPTase inh, VDR inhibitor, G9a inh)
COc1ccccc1OCC#CCN1CCC(Cc2ccccc2)CC1	none (no result: Glioma ERSR ind, Sfp PPTase inh, VDR inhibitor, G9a inh)
COc1ccc2cc1Nc1ccc(cc1)C[C@H](NCC1CC1)C(=O)N(C)[C@@H](C(=O)Nc1ccccc1)C2	none (no result: Glioma ERSR ind, Sfp PPTase inh, VDR inhibitor, G9a inh)
Cc1[nH]n(-c2ccc([N+](=O)[O-])cc2)c(=O)c1C=NCC1CCCO1 (stereo unspecified)	none
CCCn1c(SCC(=O)C(C)(C)C)nc2ccccc21	Sfp PPTase inh 56.2µM, G9a inh 35.5µM
Cc1ccccc1OCC(=O)Nc1c(C(=O)c2ccc3c(c2)OCCO3)oc2ccccc12	none (no result: Glioma ERSR ind, Sfp PPTase inh, VDR inhibitor, G9a inh)
CCOC(=O)C1CCCCN1Cc1cccc(OC)c1OC (stereo unspecified)	Sfp PPTase inh inconclusive, ALOX12 inh inconclusive, G9a inh 11µM
Cc1ccc(CN(C)C2CCN(C)CC2)cc1	none (no result: G9a inh)
COc1ccc(OCCN2CCOCC2)cc1	ALOX12 inh inconclusive, G9a inh 32µM
CCc1ccc(-c2cc(C(=O)NCc3ccccn3)c3ccccc3n2)cc1	Sfp PPTase inh inconclusive
COc1ccc(-c2[nH]c(-c3ccc(C)cc3)nc2SCC(=O)Nc2nccs2)cc1	G9a inh 45µM
CCCCn1c(=O)n(CC(=O)Nc2cccc(Cl)c2)c(=O)c2c1ncn2CCC(C)C	none (no result: Glioma ERSR ind, Sfp PPTase inh, VDR inhibitor, G9a inh)
CC(C)c1cc(O)c(-c2ccccc2)c(=O)n1-c1ccc(Cl)cc1	none
COCCN1C(=O)[C@@H]2C[C@@H](CN2Cc2cccc(OC)c2)Oc2ccccc21	none (no result: Glioma ERSR ind, Sfp PPTase inh, VDR inhibitor, G9a inh)
Cc1csc2c(=O)sc(NC(=O)c3ccco3)nc12	Sfp PPTase inh 56µM, G9a inh 50µM
Cn1c(=O)[nH]c(=O)c2c1nc(Br)n2C/C=N/NC(N)=S	Sfp PPTase inh 56µM, ALOX12 inh inconclusive (no result: Glioma ERSR ind, VDR inhibitor)
